Data taken from ChEMBL document CHEMBL3988442, “University of Dundee, Small-Polar-MMV Screening Library” (2021).

molecular target: T1, Aspartate--tRNA(Asp/Asn) ligase (Mycobacterium tuberculosis (strain ATCC 25618 / H37Rv)) (UniProt P9WFW3); test: Assay for Asp RNA synthetase-1 from Mycobacterium tuberculosis; format: functional; set-up: scale not given: direction of the effect not stated beside the values; details: 30 µM; also: in the data most compounds retested in dose-response had high values
T1 sequence (whole entry): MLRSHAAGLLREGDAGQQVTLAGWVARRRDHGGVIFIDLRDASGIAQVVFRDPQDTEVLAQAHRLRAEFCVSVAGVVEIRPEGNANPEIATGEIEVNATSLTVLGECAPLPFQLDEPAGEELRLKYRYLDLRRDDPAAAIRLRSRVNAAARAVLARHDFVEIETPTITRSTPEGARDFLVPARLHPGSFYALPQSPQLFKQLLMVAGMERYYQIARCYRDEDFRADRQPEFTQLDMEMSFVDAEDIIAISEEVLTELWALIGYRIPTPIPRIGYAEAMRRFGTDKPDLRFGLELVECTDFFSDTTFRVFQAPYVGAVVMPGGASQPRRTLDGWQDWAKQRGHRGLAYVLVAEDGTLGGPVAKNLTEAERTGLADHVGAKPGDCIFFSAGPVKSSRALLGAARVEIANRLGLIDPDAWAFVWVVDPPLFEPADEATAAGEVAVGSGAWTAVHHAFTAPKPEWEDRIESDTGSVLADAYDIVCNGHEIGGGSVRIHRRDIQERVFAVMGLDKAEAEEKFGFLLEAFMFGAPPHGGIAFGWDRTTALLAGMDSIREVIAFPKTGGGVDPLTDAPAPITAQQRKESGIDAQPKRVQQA

Structure (SMILES)	Percent Effect
c1ccc2oc(NC3CCCN(Cc4noc(C5CC5)n4)C3)nc2c1 (stereo not given)	-5.59%
Cc1ncsc1CN1C[C@@H](OCC2CC2)[C@H]2OCCC[C@H]21	-6.67%
COc1ccc(C(N)c2cccc(S(C)(=O)=O)c2)cc1 (stereo not given)	-2.54%
CN(C)c1nc2c(c(=O)[nH]1)CCN(C(=O)c1cccc3nccnc13)C2	4.01%
Cc1noc([C@@H]2C[C@H]3OCC[C@H]3N(S(C)(=O)=O)C2)n1	-0.616%
CC1CN(C(=O)c2ccn(-c3cccc(Cl)c3)n2)CCO1 (stereo not given)	-3.19%
CC(C)c1nccn1C1CCCN(C(=O)c2cccc3c2OCO3)C1 (stereo not given)	0.582%
CCCN1CC(C(=O)Nc2ccccn2)CC1=O (stereo not given)	-1.33%
CCc1noc(C(C)N2CCN(Cc3ncc(C(C)(C)C)o3)CC2)n1 (stereo not given)	-1.28%
O=C(NCC1CCOC1)c1csc(-c2ccco2)n1 (stereo not given)	2.85%
Cc1ccc(N2CCC3(CCCN(C(=O)c4cccnc4)C3)C2)nn1 (stereo not given)	8.13%
CCn1cc(CN(C)S(=O)(=O)c2ccc(NC(C)=O)cc2)cn1	2.64%
Cc1cccc(NC(=O)c2sccc2C)n1	-4.94%
Cc1cc(C2CCCN(C(=O)c3cnn(C)c3)C2)ccn1 (stereo not given)	-6.03%
CC(C)c1nn(C)c(N2CCOCC2)c1CNC(C)c1cccs1 (stereo not given)	-0.59%
Cc1ccc(CCN2CCC(N(C)Cc3noc(C4CC4)n3)C2)cc1 (stereo not given)	-2.9%
COc1ncccc1NC(=O)NCC1CCS(=O)(=O)C1 (stereo not given)	1.33%
O=C(NCCOc1ccc2c(c1)CCC2)N1CCS(=O)(=O)CC1	-1.48%
c1ccc(-c2noc3c2CN(CC2CC2)CC3)cc1	4.77%
CS(=O)(=O)CCSc1cccc(C#N)c1	0.641%

Structure (SMILES)	Percent Effect
Cc1cc(CN2CCCC(C)(CO)C2)ccc1F (stereo not given)	-3.62%
COc1cccc(-c2noc(C3CCN(Cc4cn(C)nc4C)C3)n2)c1 (stereo not given)	-1.93%
COc1c(CNCc2cccc(CN(C)C)c2)c(C)nn1C	-1.85%
Cc1cnn(CC2CCCN2Cc2ncc(-c3ccccc3)o2)c1 (stereo not given)	4.6%
c1ccc(Cn2cc(CNC3CCc4ncnn4C3)cn2)cc1 (stereo not given)	-2.87%
CCc1ccc(NC(=O)c2cnc(N3CCN(C)CC3)nc2C)cc1	-0.248%
O=C(COc1coc(CN2CCCCCC2)cc1=O)c1ccccc1	-4.01%
Cn1c2c(ccc1=O)CC(NS(C)(=O)=O)CC2 (stereo not given)	-0.956%
CCOCC1CN(Cc2ccoc2)Cc2ncn(CC3CC3)c21 (stereo not given)	0.605%
CN1CCN(C(=O)c2cnc3c(cnn3C3CCCC3)c2)CC1	-4%
O=C(NCCO)c1ccn(-c2ccc3ccccn23)n1	2.94%
Cc1cccc(-c2nc(CN3CCc4c(ncn4C)C3)no2)c1	1.91%
Cc1ccoc1C(=O)N1CC[C@H]2OCC[C@@]2(COCc2ccncc2)C1	3.13%
O=C([C@@H]1CC[C@@H]2[C@@H](CCN2Cc2cccc(F)c2)O1)N1CCCCO1	0.291%
CC(=O)N1CCn2c(C(=O)N(C)C)cnc2C1	-2.78%
CC(C)NC(=O)COc1nc(C(C)C)no1	-2.64%
c1ccc(CC2CCN(Cc3ccnc(-c4cccnc4)n3)CC2)cc1	0.908%
N#Cc1cccc(SCCS(N)(=O)=O)c1	0.306%
Cc1c(C)n(-c2ccccn2)c2nc3c(c(N)c12)CCCC3	-3.86%
Cn1nnc2c1C(COCc1ccccn1)CN(C(=O)c1cccs1)C2 (stereo not given)	0.388%

molecular target: Shiga toxin 2 (Escherichia coli O157:H7) (UniProt P09385+P09386); test: E. coli 0.157:H7 Shiga Toxin SOP - stx2 screening assay; format: functional; set-up: scale not given: direction of the effect not stated beside the values; details: 30 µM

Structure (SMILES)	Percent Effect
c1ccc2oc(NC3CCCN(Cc4noc(C5CC5)n4)C3)nc2c1 (stereo not given)	-6.82%
Cc1ncsc1CN1C[C@@H](OCC2CC2)[C@H]2OCCC[C@H]21	4.7%
COc1ccc(C(N)c2cccc(S(C)(=O)=O)c2)cc1 (stereo not given)	-7.65%
CN(C)c1nc2c(c(=O)[nH]1)CCN(C(=O)c1cccc3nccnc13)C2	-35%
Cc1noc([C@@H]2C[C@H]3OCC[C@H]3N(S(C)(=O)=O)C2)n1	-25.2%
CC1CN(C(=O)c2ccn(-c3cccc(Cl)c3)n2)CCO1 (stereo not given)	-15%
CC(C)c1nccn1C1CCCN(C(=O)c2cccc3c2OCO3)C1 (stereo not given)	-1.21%
CCCN1CC(C(=O)Nc2ccccn2)CC1=O (stereo not given)	1.5%
CCc1noc(C(C)N2CCN(Cc3ncc(C(C)(C)C)o3)CC2)n1 (stereo not given)	23.4%
O=C(NCC1CCOC1)c1csc(-c2ccco2)n1 (stereo not given)	-11.7%
Cc1ccc(N2CCC3(CCCN(C(=O)c4cccnc4)C3)C2)nn1 (stereo not given)	-11%
CCn1cc(CN(C)S(=O)(=O)c2ccc(NC(C)=O)cc2)cn1	-65.2%
Cc1cccc(NC(=O)c2sccc2C)n1	-1.59%
Cc1cc(C2CCCN(C(=O)c3cnn(C)c3)C2)ccn1 (stereo not given)	-7.91%
CC(C)c1nn(C)c(N2CCOCC2)c1CNC(C)c1cccs1 (stereo not given)	33.2%
Cc1ccc(CCN2CCC(N(C)Cc3noc(C4CC4)n3)C2)cc1 (stereo not given)	-69.9%
COc1ncccc1NC(=O)NCC1CCS(=O)(=O)C1 (stereo not given)	-1.65%
O=C(NCCOc1ccc2c(c1)CCC2)N1CCS(=O)(=O)CC1	-52.5%
c1ccc(-c2noc3c2CN(CC2CC2)CC3)cc1	-9.68%
CS(=O)(=O)CCSc1cccc(C#N)c1	4.17%

Structure (SMILES)	Percent Effect
Cc1cc(CN2CCCC(C)(CO)C2)ccc1F (stereo not given)	14.3%
COc1cccc(-c2noc(C3CCN(Cc4cn(C)nc4C)C3)n2)c1 (stereo not given)	-38.8%
COc1c(CNCc2cccc(CN(C)C)c2)c(C)nn1C	13.1%
Cc1cnn(CC2CCCN2Cc2ncc(-c3ccccc3)o2)c1 (stereo not given)	25.3%
c1ccc(Cn2cc(CNC3CCc4ncnn4C3)cn2)cc1 (stereo not given)	-22.8%
CCc1ccc(NC(=O)c2cnc(N3CCN(C)CC3)nc2C)cc1	-28%
O=C(COc1coc(CN2CCCCCC2)cc1=O)c1ccccc1	-112%
Cn1c2c(ccc1=O)CC(NS(C)(=O)=O)CC2 (stereo not given)	-18%
CCOCC1CN(Cc2ccoc2)Cc2ncn(CC3CC3)c21 (stereo not given)	-8.58%
CN1CCN(C(=O)c2cnc3c(cnn3C3CCCC3)c2)CC1	-2.45%
O=C(NCCO)c1ccn(-c2ccc3ccccn23)n1	-37%
Cc1cccc(-c2nc(CN3CCc4c(ncn4C)C3)no2)c1	4.04%
Cc1ccoc1C(=O)N1CC[C@H]2OCC[C@@]2(COCc2ccncc2)C1	-14.8%
O=C([C@@H]1CC[C@@H]2[C@@H](CCN2Cc2cccc(F)c2)O1)N1CCCCO1	-15%
CC(=O)N1CCn2c(C(=O)N(C)C)cnc2C1	-21.6%
CC(C)NC(=O)COc1nc(C(C)C)no1	-17.3%
c1ccc(CC2CCN(Cc3ccnc(-c4cccnc4)n3)CC2)cc1	-6.53%
N#Cc1cccc(SCCS(N)(=O)=O)c1	-7.47%
Cc1c(C)n(-c2ccccn2)c2nc3c(c(N)c12)CCCC3	-68.1%
Cn1nnc2c1C(COCc1ccccn1)CN(C(=O)c1cccs1)C2 (stereo not given)	13.7%
